Compound activity (PubChem BioAssay)
Rows were chosen to be rich in hits. Some 1.4% of all compounds tested hit in one or more screens of this group.
EBV gp42 block = blocks Epstein-Barr virus glycoprotein 42 binding. Q1HVG2. Fluorescence polarization binding assay, mP read-out. inhibition, % (tested at 21.74 µM). 0.42% of 220,000 active. AID 1085; in the data active = inhibition above about 50%
GLD-1 TGE inh = GLD-1-TGE RNA interaction inhibition (C. elegans) | Q17339 | purified GLD-1 + fluorescein TGE RNA, fluorescence polarization | inhibition, % at 5.96 µM | 0.44% of 320,000 active | AID 2280;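 active = percent inhibition above a per-plate cutoff, the plate mean of test compounds plus 3 SD, cut at about 30% in these data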;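 also: 0% = DMSO wells with GLD-1 and probe and 100% = wells lacking GLD-1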
E coli Lon inh = inhibitors of E. coli Lon protease. P0A9M0. purified E. coli Lon protease, fluorescence polarization. inhibition, % at 7.94 µM. 0.42% of 360,000 active; in the data active = inhibition above about 13%, passing the limit was not always enough;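 also: 0% = enzyme with probe and DMSO and 100% = no enzyme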
Target sequence (P0A9M0 whole entry, looked up): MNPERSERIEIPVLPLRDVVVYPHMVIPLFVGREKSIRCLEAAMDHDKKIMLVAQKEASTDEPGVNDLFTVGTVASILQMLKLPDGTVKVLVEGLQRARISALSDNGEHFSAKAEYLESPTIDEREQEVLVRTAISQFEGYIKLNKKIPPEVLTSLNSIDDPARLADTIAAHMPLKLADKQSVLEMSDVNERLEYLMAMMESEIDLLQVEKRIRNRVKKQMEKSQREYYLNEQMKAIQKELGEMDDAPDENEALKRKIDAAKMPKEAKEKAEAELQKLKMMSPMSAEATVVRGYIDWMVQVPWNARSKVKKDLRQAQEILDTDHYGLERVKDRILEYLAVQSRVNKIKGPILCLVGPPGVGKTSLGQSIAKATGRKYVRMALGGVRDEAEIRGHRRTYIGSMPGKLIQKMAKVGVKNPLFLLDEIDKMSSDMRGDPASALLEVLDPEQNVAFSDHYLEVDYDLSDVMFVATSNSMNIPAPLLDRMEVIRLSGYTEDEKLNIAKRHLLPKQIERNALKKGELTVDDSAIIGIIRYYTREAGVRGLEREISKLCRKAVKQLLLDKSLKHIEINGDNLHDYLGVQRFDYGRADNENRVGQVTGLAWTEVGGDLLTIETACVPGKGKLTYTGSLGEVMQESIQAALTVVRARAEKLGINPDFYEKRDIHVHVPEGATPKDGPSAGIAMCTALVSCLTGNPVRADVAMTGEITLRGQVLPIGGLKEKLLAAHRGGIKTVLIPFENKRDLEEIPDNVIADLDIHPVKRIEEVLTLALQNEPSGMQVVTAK
BCLXL inh = Bcl-xL (human) inhibition | Q07817 | GST-Bcl-xL / FITC-Bim BH3 peptide fluorescence polarization | inhibition, % at 10.9 µM | 0.7% of 320,000 active | AID 2129;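 active = inhibition above the mean of all tested compounds plus 3 SD, cutoff set per campaign, cut at about 30% in these data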;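 also: 0% = DMSO wells and 100% = unlabeled Bim-BH3 peptide competitor; inhibitors lower millipolarization by displacing the labeled peptide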
MEX-5 binding = C. elegans MEX-5 TCR-2 RNA binding activity; MEX-5/FITC-TCR2 RNA binding, fluorescence polarization; hits give low values; Q9XUB2; activity score (negative = inhibition of binding), % at 10 µM; 0.38% of 300,000 active;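 active = inhibition past about -25% in most replicates, and total fluorescence under double the plate's negative control median, limit read from the data; inconclusive = replicates evenly split on the limit, or fluorescence at least double controls; inactive = too little inhibition in most replicates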;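 also: 0% = DMSO and -100% = 5 µM competing unlabeled TCR2 RNA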
MCL1 BIM primary = disrupts human MCL1 binding to BIM-BH3 peptide | GST-MCL1 / FITC-Bim-BH3 fluorescence polarization | Q07820 | 0.68% of 320,000 active | AID 2057 | inhibition, % at 10.9 µM;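 active = inhibition above the mean inhibition of all tested compounds plus 3 SD, set per campaign, cut at about 40% in these data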;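 also: 0% = DMSO wells and 100% = unlabeled Bim-BH3 peptide control; higher means more loss of mP so more displacement of Bim peptide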
Numbers without * were called inactive.

For CN(C(=O)COC(=O)c1cc(S(=O)(=O)N2CCOCC2)ccc1Cl)C1CCS(=O)(=O)C1 (stereo not given) the results were GLD-1 TGE inh 1, E coli Lon inh -2, BCLXL inh -1, MEX-5 binding 0 and MCL1 BIM primary -3.
`O=C(c1ccco1)N(CC1CCCO1)c1nc(-c2ccccc2)cs1` (stereo not given) gave EBV gp42 block -3, GLD-1 TGE inh 9, E coli Lon inh 0, BCLXL inh 6, MEX-5 binding 0 and MCL1 BIM primary 2.
Screening Cc1ccc(C(C)C)c(OCC(=O)NN=C2CCCCCCC2)c1 returned EBV gp42 block 3, GLD-1 TGE inh 5, E coli Lon inh 4, BCLXL inh -1, MEX-5 binding 2 and MCL1 BIM primary 4.
Screening CC(=O)N=c1c(C#N)cc2c(=O)n3ccccc3nc2n1CCCOC(C)C returned EBV gp42 block -7, GLD-1 TGE inh 3, E coli Lon inh -9, BCLXL inh 12, MEX-5 binding 6 and MCL1 BIM primary 15.
Screening CCOC(=O)Cn1ccc(NC(=O)c2ccc(F)cc2)n1 returned GLD-1 TGE inh -7, E coli Lon inh 1, BCLXL inh 4, MEX-5 binding 0 and MCL1 BIM primary -6.
CN1CCN(C(c2cccnc2)c2ccc3cccnc3c2O)CC1 (stereo not given) was read as EBV gp42 block -10, GLD-1 TGE inh 2, E coli Lon inh -8, BCLXL inh 14, MEX-5 binding -6 and MCL1 BIM primary 8.
`O=C(O)C1OC(Oc2cc3oc(-c4ccccc4)cc(=O)c3c(O)c2O)C(O)C(O)C1O` (stereo not given) gave EBV gp42 block -14, GLD-1 TGE inh 12, E coli Lon inh 9, BCLXL inh 10, MEX-5 binding -60* and MCL1 BIM primary 13.
Screening CCN(c1ccc(N=Cc2c(O)n(Cc3ccc(OC)cc3)c(=O)c3ccccc23)cc1)C(C)C returned EBV gp42 block active and E coli Lon inh -29.
`COC(=O)c1[nH]c2cc(OC)c(OC)cc2c1/C=N/Nc1ccccc1` gave GLD-1 TGE inh -2, E coli Lon inh -7, BCLXL inh 4, MEX-5 binding inconclusive and MCL1 BIM primary -11.
Screening Cc1cccc(C)c1OCC(O)Cn1ccnc1C (stereo not given) returned EBV gp42 block 84*, GLD-1 TGE inh -4, E coli Lon inh 8, BCLXL inh -2, MEX-5 binding 0 and MCL1 BIM primary 5.
Screening CCN1C(=O)/C(=C2\SC(=S)N(NC(=O)c3ccccc3O)C2=O)c2ccccc21 returned EBV gp42 block 13, GLD-1 TGE inh 3, E coli Lon inh 4, BCLXL inh 23, MEX-5 binding -40* and MCL1 BIM primary 31.
Screening CCn1c(SCC(=O)Nc2ccccc2)nc2ccccc2c1=O returned GLD-1 TGE inh 1, E coli Lon inh -17, BCLXL inh 1, MEX-5 binding -1 and MCL1 BIM primary -6.
Screening Cc1ccc(S(=O)(=O)Nc2nc3ccccc3nc2NCc2ccco2)cc1 returned EBV gp42 block 18, GLD-1 TGE inh 25, E coli Lon inh 38*, BCLXL inh 40*, MEX-5 binding 2 and MCL1 BIM primary 43*.
Screening COc1ccccc1CN(C)C(=O)c1cccc(S(=O)(=O)N2CCCc3ccccc32)c1 returned GLD-1 TGE inh 2, E coli Lon inh -7, BCLXL inh 1 and MCL1 BIM primary 1.
CN(C)C(CNC(=O)c1ccc(-c2ccccc2)cc1)c1ccccc1 (stereo not given) was read as GLD-1 TGE inh 12, E coli Lon inh 6, BCLXL inh 5, MEX-5 binding -1 and MCL1 BIM primary 6.
For N#Cc1c(NC(=O)CSc2nnc(-c3ccco3)n2-c2ccccc2)sc2c1CCC2 the results were EBV gp42 block -16, GLD-1 TGE inh -2, E coli Lon inh -20, BCLXL inh -2, MEX-5 binding -2 and MCL1 BIM primary -3.
For CC(=O)c1cc2ccc(O)cc2oc1=O the results were EBV gp42 block 32, GLD-1 TGE inh 25, E coli Lon inh 1, BCLXL inh 48*, MEX-5 binding -2 and MCL1 BIM primary 37.
For Cc1[nH][nH]c(=O)c1C(c1cc([N+](=O)[O-])ccc1O)c1c(C)[nH][nH]c1=O the results were EBV gp42 block -11, GLD-1 TGE inh -1, E coli Lon inh -3, BCLXL inh 11, MEX-5 binding -27* and MCL1 BIM primary -1.
Screening Cc1ccc(-n2[nH]c(C)c(C=Nc3ccc4[nH]c(=O)[nH]c4c3)c2=O)cc1 returned EBV gp42 block 24, GLD-1 TGE inh 8, E coli Lon inh 2, BCLXL inh 17, MEX-5 binding -2 and MCL1 BIM primary 28.
`O=C(COC(=O)c1c2c(nc3ccccc13)CCN(Cc1ccccc1)C2)Nc1c(F)cccc1F` gave EBV gp42 block -27, GLD-1 TGE inh 39*, E coli Lon inh 0, BCLXL inh 34*, MEX-5 binding 7 and MCL1 BIM primary 41*.
